Measured values from PubChem BioAssay.
Values without a mark were called inactive. No rule for the calls is given here.

biological target: Pantothenate synthetase (Mycobacterium tuberculosis (strain ATCC 25618 / H37Rv)) (UniProt P9WIL5); test: Coupled enzyme confirmation of inhibitors against recombinant Mtb PanC (AID 375); conditions: coupled enzyme assay; at 10 µM, hits give high values;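 also: 0% = full reaction with vehicle and 100% = no enzyme background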
Sequence (P9WIL5 whole entry, looked up): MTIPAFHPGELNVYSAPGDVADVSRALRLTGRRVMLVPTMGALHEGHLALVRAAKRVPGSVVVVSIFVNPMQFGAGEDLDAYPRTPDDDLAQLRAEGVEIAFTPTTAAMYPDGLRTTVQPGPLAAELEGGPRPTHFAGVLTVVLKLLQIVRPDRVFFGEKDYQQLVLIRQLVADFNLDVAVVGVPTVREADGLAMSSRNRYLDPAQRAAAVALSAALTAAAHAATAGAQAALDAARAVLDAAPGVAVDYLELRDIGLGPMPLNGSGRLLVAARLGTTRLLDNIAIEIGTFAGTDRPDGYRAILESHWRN

Row | SMILES | inhibition [%]
1 | CN(C)c1cccc(NC(=O)CCc2ccccc2)c1 | 0
2 | O=C(NCc1ccco1)C1CCN(C(=O)c2cc3sccc3n2Cc2ccc(F)cc2)CC1 | 5
3 | CC1=Nn2c(nnc2-c2ccccc2)SC1 | 0
4 | CN1C(=O)C(CC(=O)N2CCN(C(c3ccccc3)c3ccccc3)CC2)N(C)C1=O (stereo not given) | 0
5 | CS(=O)(=O)N1CCCC(C(=O)N2CCOCC2)C1 (stereo not given) | 6
6 | O=C(CCSc1ccccc1)N1CCN(C(=O)c2ccco2)CC1 | 0
7 | Cc1cnc(C(=O)Nc2nnc(C(C)C)s2)cn1 | 0
8 | CN(C)C(=O)CSc1nnc2sc3ccccc3n12 | 0
9 | COC(=O)c1ccccc1NC(=O)Cn1c(-c2nonc2N)nc2ccccc21 | 0
10 | CC(=O)Nc1ccc(S(=O)(=O)NCc2cn3c(C)csc3n2)cc1 | 0
11 | O=c1c2c(nc3nc(CCc4ccccc4)[nH]n13)CCC2 | 9
12 | C/C(=C\C(=O)O)CC(=O)O | 0
13 | CCN(CC)S(=O)(=O)c1ccc(F)cc1 | 0
14 | Cc1cccc(N(CC(=O)N2CCCC2)S(=O)(=O)c2ccccc2)c1C | 0
15 | CCN1CCN(Cc2ccccc2NC(=O)Nc2ccc(C)cc2)CC1 | 3
16 | COc1cccc(OCc2nc3c4cnn(-c5ccccc5)c4ncn3n2)c1 | 0
17 | COc1ccc(C(=O)c2ccc(OC)c(N)c2)cc1N | 0
18 | O=C(c1ccc(CSCc2ccccc2F)o1)N1CCN(c2ccc(N3CCOCC3)nn2)CC1 | 0
19 | NS(=O)(=O)c1ccc(NC(=O)N[C@@H](Cc2ccccc2)C(=O)O)cc1 | 0
20 | COc1ccc(Oc2nc(Oc3ccc(OC)cc3)nc(Oc3ccc(OC)cc3)n2)cc1 | 0

Row | SMILES | inhibition [%]
21 | CCC(=O)Nc1cc(C(=O)NCC2CCCN2CC)c(OC)cc1N(C)C (stereo not given) | 0
22 | CC1c2nc3ccccc3n2C(CC(=O)NCc2ccccn2)C(=O)N1Cc1ccccc1 (stereo not given) | 0
23 | COC(=O)C(C)NC(=O)C12CC3CC(CC(C3)C1)C2 (stereo not given) | 0
24 | CC/C(O)=C(/C#N)c1nnc2n1CCCCC2 | 5
25 | CCOC(=O)Cn1c(S(=O)(=O)Cc2ccccc2)nc2ccccc21 | 0
26 | CC1(C)S[C@@H]2[C@H](NC(=O)Cc3ccccc3)C(=O)N2[C@H]1C(=O)O | 6
27 | O=C(O)CN(c1ccccc1)C1SC(=O)NC1=O (stereo not given) | 0
28 | CCCn1c(NC(=O)C2COc3ccccc3O2)nc2ccccc21 (stereo not given) | 0
29 | CCOC(=O)c1c(C)oc2c1c(C=NCc1ccccn1)c(O)c1ccccc12 | 3
30 | CCc1ccc(NC(=O)C2CC(=O)N(C(C)C)C2)cc1 (stereo not given) | 0
31 | O=C(NC1CCCCC1)C1CCCN1C(=O)NCc1ccccc1 (stereo not given) | 4
32 | O=C(NCc1ccco1)c1cnc2n(c1=O)CCS2 | 0
33 | CCN(CC)c1nc2nonc2nc1N(CC)CC | 0
34 | CCOC(=O)C1(c2ccccc2)NC(c2ccc(N(C)C)cc2)C2C(=O)N(C)C(=O)C21 (stereo not given) | 0
35 | COc1ccccc1NC(=O)c1oc2ccccc2c1NC(=O)c1cc(OC)c(OC)c(OC)c1 | 0
36 | Cc1csc(NC(=O)Nc2cccc(Cl)c2)n1 | 0
37 | COc1cc(C2c3c(oc4c(C)cc(C)cc4c3=O)C(=O)N2Cc2cccnc2)ccc1O (stereo not given) | 0
38 | COc1ccccc1C(=O)Nc1ccc(N2CCN(Cc3ccccc3)CC2)cc1 | 0
39 | CC(C)c1ccc(S(=O)(=O)N2CCN(C(=O)c3cccc(F)c3)CC2)cc1 | 8
40 | COC(=O)Nc1nnc(CCc2ccccc2)s1 | 2
